Calls of active or inactive are those of the source. Rule for the calls: active = hit-call score of the fitted dose curve at least 0.9, where 1 is the maximum; inactive = score below 0.9.
read-out: Potassium channel subfamily K member 1 (KCNK1), KCNK1 (gene 3775); assay: LTEA_HepaRG_KCNK1: Life Technologies and Expression Analysis (LTEA) Assay for Potassium channel subfamily K member 1 (KCNK1) using HepaRG (AID 2283511); details: mRNA level, 48 h; actives raise or lower the signal
Protocol: LTEA_HepaRG is a cell based, multiplexed-readout assay that uses HepaRG, a human liver cell line, with measurements taken at 48 hours after chemical dosing on a 96-well plate.LTEA_HepaRG_KCNK1 is one of 102 assay component(s) measured in the LTEA HepaRG cell culture assay. It is a marker of Hyperplasia.Data from the assay component LTEA_HepaRG_KCNK1 was analyzed into 1 endpoint. This assay endpoint, LTEA_HepaRG_KCNK1, was analyzed with bidirectional fitting relative to DMSO as the negative control and baseline of activity. Using a type of inducible reporter, measures of mRNA induction for gain or loss-of-signal activity can be used to understand regulation of transcription factor activity. To generalize the intended target to other relatable targets, this assay endpoint is annotated to the ion channel intended target family, where the subfamily is potassium channel.
A total of 1060 chemcials from the ToxCast library were tested in eight-point concentration-response experiments. Cell culture and cytotoxicity assays were conducted at Thermo Fisher Scientific's Custom Services facility (Madison, WI). A single lot of human HepaRG cells (Thermo Fisher Scientific, Frederick, MD) was used for the cell culture experiments. 96-well format collagen type I coated plates of human HepaRG cells were prepared using established methods. Briefly, cryopreserved HepaRG cells were thawed, plated at a density of approximately 100,000 cells/well in HepaRG Thaw, Plate, and General Purpose media (HPRG770, Thermo Fisher Scientific), and incubated for 48 hours. 0.5% DMSO was selected as vehicle control to balance the requisite need of DMSO in HepaRG cultures to maintain differentiation (for example, baseline metabolism, proportions of hepatocytes vs. cholangiocytes), while enabling further hepatic receptor pathway activation (for example, PXR and CAR) in response to chemical exposure. 48 hours after plating, the culture medium was replaced with HepaRG Serum-Free Incudtion Media. Cells were exposed to each test chemical in duplicate and maintained in CO2 incubators for another 48 hours. Chemical plates were thawed to room temperature and 200x concentrations of treatment groups were prepared. 8-point conentration-reponse curves were made with the highest exposure at 100 uM, followed by half-log dilutions, all in 0.5% DMSO. Each test plate contained variouse controls, induction positive controls (1mM phenobarbital), cytotoxicity positive controls ([…] aflatoxin B1), vehicle controls (0.5% DMSO), and total lysis controls (0.5% DMSO). Cell morphology images were taken using an Essen IncuCyte FLR automated microscope, with six 96-well plates imaged in about 24 minutes. Images were captured and exported and JPEG files. Spent culture media was transfered to black-well plates for the LDH assay, and remaining media was sorted at -80 C for later use. Cells were treated with RLT buffer and frozen until shipped for gene expression analysis. Total RNA was isolated from the cell suspension in 75 uL of Buffer RLT (Qiagen, Germantown, MD 20874) by Quintiles/Expression Analysis (Durham, NC) using a custom isolation procedure. Total RNA from each plate well was transferred to a preamplification plate. Fluidigm's 96.96 Dynamic ArrayTM (Fluidigm, Amsterdam, the Netherlands) technology was used for gene expression analyses by quantitative reverse transcription polymerase chain reaction (qRT-PCR, performed by Quintiles/Expression Analysis, Durham, NC)89. Standard TaqManTM Assays (Applied Biosystems/ThermoFisher Scientific, Foster City, CA) were used to assess the expression of 93 genes selected based on their selectivity and sensitivity to important hepatic receptors known to be modulated by environmental chemicals; importance in human hepatocyte functionality; and hepatotoxicity. […]

outcome, inactive:
CC(C)(O)c1ccc(CNC(=O)c2cccnc2Oc2ccc(F)cc2)cc1
NC=O
CC(COCC(C)OC(=O)c1ccccc1)OC(=O)c1ccccc1 (stereo not given)
CCc1nc(N)nc(N)c1-c1ccc(Cl)cc1
Cn1cnc2c1c(=O)[nH]c(=O)n2C
CCCC[C@H]1CN(CC2CCOCC2)C(=O)OC12CCN(C1(C)CCN(C(=O)c3c(C)ncnc3C)CC1)CC2
C/C=C/c1ccc(OC)cc1
COC(=O)[C@H]1[C@H]2C[C@@H]3c4[nH]c5cc(OC)ccc5c4CCN3C[C@H]2C[C@@H](OC(=O)c2cc(OC)c(OC)c(OC)c2)[C@@H]1OC
CC(=O)O
O=C1c2c(O)cccc2Cc2cccc(O)c21
COC(=O)CCCC(=O)OC
CCN(CC)CCOc1ccc(C(=C(Cl)c2ccccc2)c2ccccc2)cc1
CSc1ccc(Oc2ccc(S(N)(=O)=O)cc2CN(C)C)cc1C
OCC(O)CO
O=C(NS(=O)(=O)/C=C/c1cccs1)c1ccc(F)cc1Br
O=Cc1ccccc1C=O
CCCCCCC(CCCCCCCCCCC(=O)OCC(COC(C)=O)OC(C)=O)OC(C)=O (stereo not given)
CCCCC(CC)COP(=O)(OCC(CC)CCCC)OCC(CC)CCCC (stereo not given)
CC(C)(C)c1ccccc1
CC(C)COC(=O)CCCCC(=O)OCC(C)C
CC(=O)S[C@H](C(=O)N[C@H]1Cc2ccccc2[C@H]2CCC[C@@H](C(=O)O)N2C1=O)C(C)C
O=C(O)CC(O)(CC(=O)O)C(=O)O
N[C@@H](Cc1c[nH]c2ccccc12)C(=O)O
COC(=O)CCC(=O)OC
C/C=C/C=C/C(=O)O
CN(C)C(=O)NC1(c2ccccc2)CCN(CC[C@@]2(c3ccc(F)c(F)c3)CN(C(=O)c3ccccc3)CCO2)CC1
Cc1cn([C@H]2C=C[C@@H](CO)O2)c(=O)[nH]c1=O
CCCC(=O)O
O=C(O)c1[nH]n(-c2ccc(S(=O)(=O)O)cc2)c(=O)c1N=Nc1ccc(S(=O)(=O)O)cc1
CCCCCCCCCCCCCCCCO
NCCOCCOCCN
S=c1[nH]c2ccccc2s1
CN(C)CCCN1c2ccccc2Sc2ccc(Cl)cc21
Cc1c(C)c2c(c(C)c1O)CCC(C)(COc1ccc(CC3SC(=O)NC3=O)cc1)O2 (stereo not given)
O=NO
CC(C)c1cccc(C(C)C)c1
Oc1ccc(O)cc1

AC50, active:
COc1ccc(OC(F)(F)F)cc1CN[C@H]1CCCN[C@H]1c1ccccc1 79.1 µM
O=C(N[C@@H](c1ccccc1)[C@@H]1CCCCN1)c1cccc(C(F)(F)F)c1Cl 50 µM
CS(=O)(=O)c1ccc([C@@H](C[C@H]2CCC(=O)C2)C(=O)Nc2cnccn2)cc1Cl 1.4 µM

Source: PubChem BioAssay (EPA / NIEHS)
